According to PubChem BioAssay (Tox21):
A number with no mark means an inactive call. Results filed as inconclusive are left out. Activity calls are given as the source filed them. Unless noted, the call rests on the fitted dose curve.

system: not listed separately; assay: qHTS assay to identify small molecule agonists of the sonic hedgehog signaling (Shh) pathway (AID 1259368); conditions: NIH/3T3 Gli1-Luc reporter, luciferase, 24 h, hits give high values; series mostly up to 92.4 µM; activity change: at the top concentration;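 further: NIH/3T3-derived 3T3Gli1-Luc cells carrying a stable Gli1-driven firefly luciferase reporter; nearly all actives have a fitted effect of over 15% in size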
In short: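 Mouse fibroblast (NIH/3T3) reporter cells with stably integrated Gli1-Luc were treated 24 hr with compound; firefly luciferase luminescence served as the read-out.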
On the % scale 0 is the no-effect control and ±100 the full control effect.

Row | SMILES | activity change | outcome
1 | COc1ccc(CCN(C)CCCC(C#N)(c2cc(OC)c(OC)c(OC)c2)C(C)C)cc1OC (stereo not given) | -1.6% [at 42.5 µM] | –
2 | CC1(C)C(O)C(C)(C)C1O (stereo not given) | -0.136% | –
3 | CC(=O)N(CC(O)CO)c1c(I)c(C(=O)NCCO)c(I)c(C(=O)NCC(O)CO)c1I (stereo not given) | 0.102% [at 42.5 µM] | –
4 | C1OCOCO1 | 0.425% | –
5 | NS(=O)(=O)c1ccccc1Cl | 0.549% | –
6 | O=S(O)CO | 1.13% | –
7 | CCCCCCCCCCCC | -0.256% | –
8 | CN1CCN(c2cc3c(cc2F)c(=O)c(C(=O)O)cn3-c2ccc(F)cc2)CC1 | -1.21% [at 42.5 µM] | –
9 | Cc1ccc(=O)n(-c2ccccc2)c1 | 0.0747% [at 42.5 µM] | –
10 | CO[C@]12C[C@@H](COC(=O)c3cncc(Br)c3)CN(C)[C@@H]1Cc1cn(C)c3cccc2c13 | 0.0718% [at 42.5 µM] | –
11 | CC(C)(C)NCCNC(C)(C)C | 2.11% | –
12 | CO[Si](CCCOCC1CO1)(OC)OC (stereo not given) | – | inactive
13 | CC(C)(O)C#CC(C)(C)O | 0.0716% | –
14 | Cc1cccn2c(=O)c(-c3nnn[nH]3)cnc12 | 0.228% [at 18.9 µM] | –
15 | CCCCCSCCCCC | 0.579% | –
16 | Nc1c2c(nc3ccccc13)CCCC2O (stereo not given) | 0.578% [at 42.5 µM] | –
17 | CCn1ccnc1CC1COc2ccccc2O1 (stereo not given) | 0.567% [at 42.5 µM] | –
18 | CN1N=C(C(N)=O)CCC1=O | 0.062% [at 42.5 µM] | –

Row | SMILES | activity change | outcome
19 | CC(C)NC(=O)NC(C)C | 0.408% | –
20 | OC[C@]1(O)OC[C@@H](O)[C@H](O)[C@@H]1O | – | inactive
21 | O=C(O)c1ccccc1OP(=O)(O)O | -0.366% [at 42.5 µM] | –
22 | Cc1cc(O)cc2c1O[C@](C)(CCC[C@H](C)CCC[C@H](C)CCCC(C)C)CC2 | 0.233% [at 42.5 µM] | –
23 | O=C(CCCN1CCC(O)(c2cccc(C(F)(F)F)c2)CC1)c1ccc(F)cc1 | -0.366% [at 42.5 µM] | –
24 | CN(C)CCCSc1ccccc1NC(=O)/C=C/c1ccccc1 | 2.27% [at 42.5 µM] | –
25 | O=C1OC(=O)C2CCCCC12 (stereo not given) | 0.792% | –
26 | CCCCC/C=C\CCC=O | -0.819% | –
27 | OCCOc1ccc(OCCO)cc1 | 0.268% | –
28 | Cc1[nH]c(=O)c(C#N)cc1-c1ccc2nccn2c1 | -1.37% [at 42.5 µM] | –
29 | OC(CCN1CCCCC1)(c1ccccc1)C1CC2C=CC1C2 (stereo not given) | -1.6% [at 42.5 µM] | –
30 | Cn1cc(S(C)=O)c(=O)c2ccc(F)cc21 (stereo not given) | -0.0341% [at 42.5 µM] | –
31 | C=C(C)C(=O)OCCCCCCCC(C)C | -20.4% | –
32 | C=C[Si](OC(=C)C)(OC(=C)C)OC(=C)C | 0.0049% | –
33 | CCO[Si](CCC1CCC2OC2C1)(OCC)OCC (stereo not given) | -0.0157% | –
34 | Cc1cccc(C)c1NC(=O)C(C)N (stereo not given) | 2.13% [at 42.5 µM] | –
35 | Cc1nc2c([nH]1)c(=O)n(C)c(=O)n2Cc1ccco1 | -0.364% [at 42.5 µM] | –

system: not listed separately; assay: qHTS assay to identify small molecule antagonists of the sonic hedgehog signaling (Shh) pathway (AID 1259369); conditions: NIH/3T3 Gli1-Luc reporter, Shh antagonist, luminescence 24 h; series mostly up to 42.5 µM; activity change, negative = inhibition: at the top concentration; further: nearly all actives have a fitted effect of over 45% in size; further: potency means the concentration at half of the fitted maximal effect
In short: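 Conditioned medium drives Shh signalling in 3T3Gli1-Luc cells; compounds in DMSO co-applied, 24hr at 37 C, then luciferase luminescence.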

Row | SMILES | activity change, negative = inhibition | Potency
36 | CC1(C)C(O)C(C)(C)C1O (stereo not given) | 0% [at 92.4 µM] | –
37 | C1OCOCO1 | 16.1% [at 92.4 µM] | –
38 | NS(=O)(=O)c1ccccc1Cl | 0.945% [at 92.4 µM] | –
39 | CO[C@]12C[C@@H](COC(=O)c3cncc(Br)c3)CN(C)[C@@H]1Cc1cn(C)c3cccc2c13 | -20.8% | –
40 | CC(C)(C)NCCNC(C)(C)C | 0% [at 92.4 µM] | –
41 | CO[Si](CCCOCC1CO1)(OC)OC (stereo not given) | – | inactive
42 | CCCCCSCCCCC | -10% [at 92.4 µM] | –
43 | CCn1ccnc1CC1COc2ccccc2O1 (stereo not given) | 12.7% | –
44 | OC[C@]1(O)OC[C@@H](O)[C@H](O)[C@@H]1O | – | inactive
45 | Cc1cc(O)cc2c1O[C@](C)(CCC[C@H](C)CCC[C@H](C)CCCC(C)C)CC2 | 27% | –
46 | O=C(CCCN1CCC(O)(c2cccc(C(F)(F)F)c2)CC1)c1ccc(F)cc1 | 6.65% | –
47 | CN(C)CCCSc1ccccc1NC(=O)/C=C/c1ccccc1 | -22.7% | –
48 | O=C1OC(=O)C2CCCCC12 (stereo not given) | 0% [at 92.4 µM] | –
49 | CCCCC/C=C\CCC=O | 11.4% [at 92.4 µM] | –
50 | OCCOc1ccc(OCCO)cc1 | 25.8% [at 92.4 µM] | –
51 | OC(CCN1CCCCC1)(c1ccccc1)C1CC2C=CC1C2 (stereo not given) | – | 16.8 µM (active)
52 | Cn1cc(S(C)=O)c(=O)c2ccc(F)cc21 (stereo not given) | 21.2% | –
53 | Cc1cccc(C)c1NC(=O)C(C)N (stereo not given) | 3.49% | –

target: Estrogen receptor beta (Homo sapiens) (UniProt Q92731); assay: qHTS assay to identify small molecule agonists of the estrogen receptor beta (ER-beta) signaling pathway (AID 1259377; active means well fitted activation curve with a large enough effect in the signal ratio in the repeat runs, not every such curve was filed as active; the % refers to the signal ratio); conditions: ER-beta-UAS-bla HEK293T, beta-lactamase FRET ratio, 16 h; series mostly up to 42.5 µM; activation: at the top concentration
In short: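 Beta-lactamase reporter readout: fluorescence of LiveBLAzer B/G FRET substrate after 2 h at room temperature, following 16 h compound treatment of ER-beta-UAS-bla HEK293T cells at 37C in 2% charcoal-stripped FBS medium.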

Chain of Estrogen receptor beta (Homo sapiens) (Q92731 whole entry, looked up): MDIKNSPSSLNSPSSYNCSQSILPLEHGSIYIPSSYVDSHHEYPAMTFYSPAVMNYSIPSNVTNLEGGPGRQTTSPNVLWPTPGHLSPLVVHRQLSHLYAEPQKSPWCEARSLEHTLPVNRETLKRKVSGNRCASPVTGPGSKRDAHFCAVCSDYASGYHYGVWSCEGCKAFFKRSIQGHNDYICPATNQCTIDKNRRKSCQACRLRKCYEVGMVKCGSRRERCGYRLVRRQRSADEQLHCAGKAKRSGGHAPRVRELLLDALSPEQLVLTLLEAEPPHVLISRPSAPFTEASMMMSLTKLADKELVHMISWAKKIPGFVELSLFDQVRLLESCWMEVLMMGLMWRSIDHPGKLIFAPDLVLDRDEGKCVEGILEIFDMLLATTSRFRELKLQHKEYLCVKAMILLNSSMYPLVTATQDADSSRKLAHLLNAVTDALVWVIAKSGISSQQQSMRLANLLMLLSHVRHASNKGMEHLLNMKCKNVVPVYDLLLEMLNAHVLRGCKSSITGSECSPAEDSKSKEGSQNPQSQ

Row | SMILES | activation
54 | COc1ccc(CCN(C)CCCC(C#N)(c2cc(OC)c(OC)c(OC)c2)C(C)C)cc1OC (stereo not given) | -2.91%
55 | CN1CCN(c2cc3c(cc2F)c(=O)c(C(=O)O)cn3-c2ccc(F)cc2)CC1 | 4.08%
56 | Cc1ccc(=O)n(-c2ccccc2)c1 | -0.744%
57 | Cc1cccn2c(=O)c(-c3nnn[nH]3)cnc12 | -0.462% [at 19 µM]
58 | Nc1c2c(nc3ccccc13)CCCC2O (stereo not given) | 0.533%
59 | CC(C)NC(=O)NC(C)C | -0.678% [at 92.4 µM]
60 | O=C(O)c1ccccc1OP(=O)(O)O | -1.76%
61 | C=C(C)C(=O)OCCCCCCCC(C)C | -1.59% [at 92.4 µM]
62 | C=C[Si](OC(=C)C)(OC(=C)C)OC(=C)C | -1.44% [at 92.4 µM]
63 | CCO[Si](CCC1CCC2OC2C1)(OCC)OCC (stereo not given) | 4.48% [at 92.4 µM]
64 | Cc1nc2c([nH]1)c(=O)n(C)c(=O)n2Cc1ccco1 | -0.0859%

target: Estrogen receptor beta (Homo sapiens) (UniProt Q92731); assay: qHTS assay to identify small molecule antagonists of the estrogen receptor beta (ER-beta) signaling pathway (AID 1259378; active means well fitted inhibition curve with a large enough effect in the signal ratio in the repeat runs, not every such curve was filed as active; the % refers to the signal ratio); conditions: ER-beta-UAS-bla HEK293T, beta-lactamase FRET ratio, 16 h; series mostly up to 92.4 µM; activity, negative = inhibition: at the top concentration
In short: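 ER-beta-UAS-bla HEK293T (GripTite) cells in 2% charcoal-stripped FBS medium were preincubated 6 hr at 37C, dosed with compound, then stimulated with 1 nM E2 (final) for 16 hr; beta-lactamase reporter read by B/G FRET fluorescence after 2 hr substrate loading.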

Row | SMILES | activity, negative = inhibition
65 | COc1ccc(CCN(C)CCCC(C#N)(c2cc(OC)c(OC)c(OC)c2)C(C)C)cc1OC (stereo not given) | -2.56% [at 42.5 µM]
66 | O=S(O)CO | -10.2%
67 | Cc1ccc(=O)n(-c2ccccc2)c1 | 11.7% [at 42.5 µM]
68 | Cc1cccn2c(=O)c(-c3nnn[nH]3)cnc12 | 3.16% [at 19 µM]
69 | Nc1c2c(nc3ccccc13)CCCC2O (stereo not given) | 19.1% [at 42.5 µM]
70 | CC(C)NC(=O)NC(C)C | 20.6%
71 | O=C(O)c1ccccc1OP(=O)(O)O | 20.9% [at 42.5 µM]
72 | C=C(C)C(=O)OCCCCCCCC(C)C | 4.59%
73 | C=C[Si](OC(=C)C)(OC(=C)C)OC(=C)C | -4.16%
74 | CCO[Si](CCC1CCC2OC2C1)(OCC)OCC (stereo not given) | 2.35%
75 | Cc1nc2c([nH]1)c(=O)n(C)c(=O)n2Cc1ccco1 | 9.4% [at 42.5 µM]
